The panel holds about 83,000 compounds, 20% with a hit somewhere; the sample as a whole holds those more often.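 Interpretation: 100, growth as untreated; towards 0, rising growth inhibition; 0, no net growth; 0 to -100, cell death. Compounds scoring below 10 were considered active.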 Unmarked numbers belong to inactive results. Active and inactive are the calls of the source.
System: MDA-MB-468 breast
Assay: NCI-60 one-dose screen, 48 h (100 = growth as untreated, 0 = no growth, -100 = all killed)
Conditions: 10 µM unless noted

Structure (SMILES)	growth
Cn1nc(N)c2cc([C@@H]3Nc4ccc5[nH]ncc5c4[C@H]4C5CCC(C5)[C@@H]34)ccc21 (stereo partly specified)	-2.64% (active)
CN(C)c1nc2c([nH]1)c(=O)n(C)c(=O)n2C	101%
COc1ccc2[nH]c(O)c(/C=c3/cc4c(c(-c5ccc(F)c(OC)c5)n3)=Nc3ccccc3-4)c2c1	-70.4% (active)
COc1ccc(C(=O)N2C=Cc3ccccc3C2C#N)cc1 (stereo unspecified)	82.9%
COc1ccc(C(=O)/C=C/c2c(C(F)(F)F)nc3sccn23)cc1OC	-21.1% (active)
COc1ccc(-c2c(-c3cc4c(c(OC)c3OC)OCO4)noc2N)cc1	-6.43% (active)
COc1ccc(Cn2cc(COc3ccc4c5ccnc(C)c5n(CCCc5ccccc5)c4c3)nn2)cc1	62.5%
C/C=C(/C)n1cnc2c(Nc3ccccn3)nc(Cl)nc21	93%
CCc1cccc(CC)c1N1C(=O)C=CC1=O	34.7%
CCOc1cc(F)c([N+](=O)[O-])cc1[N+](=O)[O-]	-35.2% (active)
Cn1cc(-c2csc(-c3cn(CCO)c4ccc(F)cc34)n2)c2cccnc21	-16.5% (active)
O=C(c1ccccc1)C(Br)C(Br)c1ccccc1 (stereo unspecified)	72.3%
O=C(NCc1ccc(Cl)cc1Cl)C1CCC(=O)N1c1cccs1 (stereo unspecified)	115%
Nc1c2c(c(O)c3c1=C(CO)C=N3)=NCCS2	-72% (active)
COc1cc(-c2c3sc(=O)[nH]c3nc3c2c(=O)[nH]n3C(C)C)cc2c1OCO2	92.3%
COc1ccc(-c2c3c(cn2Cc2cccc(OC)c2)-c2oncc2CCC3)cc1	88.7%

— PubChem BioAssay (NCI)
